LEDGF integ inh: blocks HIV-1 LEDGF/p75-dependent DNA integration. inhibition, % at 3.7 µM. TR-FRET IN-LEDGF/p75 DNA integration, Eu/Cy5. AID 743269. hit rate 0.64% among 370,000;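 active = inhibition above the screen-wide mean plus 3 SD, cut at about 13% in these data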;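 note: signal is the Cy5 over europium emission ratio at 671 and 618 nm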
MBD2 inh: blocks human MBD2 binding to methylated DNA | TR-FRET, MBD2 binding to methylated oligonucleotide | hit rate 0.31% among 370,000 | inhibition, % at 4.4 µM | Q9UBB5; in the data active = inhibition above about 13%
UHRF1 binding: blocks human UHRF1 binding to methylated DNA. inhibition, % at 4.4 µM. hit rate 0.75% among 370,000. UHRF1 binding to methylated oligo, TR-FRET; in the data active = inhibition above about 21%;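 note: UHRF1 SRA domain binding a hemimethylated CpG hairpin DNA probe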
PLCg1 inh: blocks human PLC-gamma1 enzyme activity; P19174; purified PLC-gamma1, fluorogenic substrate, fluorescence; inhibition, % at 12.2 µM; hit rate 0.84% among 370,000; AID 720700; in the data active = inhibition above about 9.5%
PLC-beta3 inh: PLC-beta3 (human) inhibition, primary screen; Purified PLC-beta3, fluorogenic substrate, fluorescence; inhibition, % at 12.2 µM; Q01970; hit rate 0.18% among 370,000
PLCg1 ctr: counter-screen for PLC-beta3 inhibitors: inhibitors of human PLC-gamma1. shares compounds with PLCg1 inh. purified PLC-gamma1, fluorogenic substrate, fluorescence. inhibition, % at 12.3 µM. hit rate 3.1% among 3,300; in the data active = inhibition above about 9.5%
PLCb3 confirm: human PLC-beta3 inhibition, confirmation; shares compounds with PLCg1 inh; purified PLC-beta3, fluorogenic substrate fluorescence; inhibition, % at 12.3 µM; hit rate 1% among 3,300; AID 743261
Hits are given with their value; i = inactive; nt = no result given. This is a sample that favours compounds with a hit; in the whole collection about 2.4% have one here. Cut-off read from the data, not from the text of the source, unless noted: active = inhibition above about 11%; inactive = the rest.

SMILES	LEDGF integ inh	MBD2 inh	UHRF1 binding	PLCg1 inh	PLC-beta3 inh	PLCg1 ctr	PLCb3 confirm
CN(C)S(=O)(=O)c1cccc(C(=O)Nc2ccccc2[N+](=O)[O-])c1	i	i	i	i	i	nt	nt
Cc1ncc([N+](=O)[O-])n1CC(=O)N/N=C/c1ccccc1F	i	i	i	i	11	i	i
COc1ccc(CNS(=O)(=O)CC2NCc3ccc(C)cc32)cc1 (stereo not drawn)	i	i	i	i	i	nt	nt
Clc1ccccc1CSc1nnc(-c2ccccn2)n1Cc1ccco1	i	i	i	11.8	i	i	i
CCOC(=O)CC[C@@H]1CC[C@]2(CCCN(Cc3ccc(Cl)cc3)C2)O1	i	i	i	i	i	nt	nt
O=C(CCn1c(=S)oc2ccccc21)Nc1cccc(O)c1	i	i	i	i	11.6	i	i
Cc1cccc(N(CC(=O)NC2CC3CCC2C3)S(=O)(=O)c2ccccc2)c1 (stereo not drawn)	i	i	i	i	i	nt	nt
C[C@H](O)[C@@H]1CN2CCc3c([nH]c4c(-c5ccccc5)cccc34)[C@@H]2C[C@@H]1N(C)C(=S)Nc1ccc(C#N)cc1	i	i	i	i	i	nt	nt
Cc1nc(N)nc(N)c1-c1ccc(Cl)c(Cl)c1	i	i	i	i	i	nt	nt
CC(C)(C)NC(=O)CCCCCCCC(=O)NC(C)(C)C	i	i	i	13.2	11.4	i	i
O=C(O)C(C(=O)O)=C1C2CC3CC(C2)CC1C3	i	i	i	10.6	i	i	i
Cn1c2ccccc2c2cc(/C=N/NC(=O)c3cc(O)cc(O)c3)ccc21	i	i	i	i	i	nt	nt
CN(C(=O)COC(=O)COc1ccc(N(C)S(=O)(=O)c2ccc(Cl)cc2)cc1)c1ccccc1	i	i	i	11.8	i	i	i
CC(=O)NC(c1cccc(F)c1)c1nc(/C=C/c2ccccc2)cs1 (stereo not drawn)	i	i	i	10.2	i	i	i
FC(F)(F)c1ccc(C2[C@H]3CN(Cc4ccc(-c5ccccc5)cc4)[C@H](c4ccccc4)C34CC2(c2ccccc2)C4)cc1 (stereo partly drawn)	i	i	i	i	i	nt	nt
Cc1cc(C)nc(N2CCN(C(=O)CSc3nc4ccccc4nc3N3CC(C)OC(C)C3)CC2)n1 (stereo not drawn)	i	i	i	i	i	nt	nt
COC(=O)c1sccc1S(=O)(=O)Nc1ccc(N2CCCCC2)cc1	i	i	i	9.6	i	i	i
O=C(Nc1ccc2ccccc2c1)C1CC2CCC1C2 (stereo not drawn)	i	i	i	i	i	nt	nt
COC(=O)[C@]12C[C@H](CC(=O)N3CCN(C(=O)c4ccco4)CC3)C(=O)N(Cc3ccco3)C1=C[C@H](C(C)C)O[C@@H]2C1CC1	i	i	i	i	i	nt	nt
O=S(=O)(Nc1ccccc1)N1CCCCC1	i	i	i	11	13	i	i
CCC(=O)Nc1cccc2ccccc12	i	i	i	11	i	i	i
COc1cccc(CC(=O)N2CCN(S(=O)(=O)c3ccc(Br)cc3)CC2)c1	i	i	i	12	i	i	i
COc1ccc(-c2sc3ccccc3c2-c2ccc(O)cc2)cc1	i	i	i	i	i	nt	nt
CSc1ccccc1NC(=O)CN(C)C(=O)/C=C/c1ccccc1	i	i	i	10.1	i	i	i
N#Cc1ccc(C23CC4(C2)[C@H](CN(Cc2ccc(-c5ccccc5)cc2)[C@@H]4c2ccccc2)C3c2ccc(C(F)(F)F)cc2)cc1 (stereo partly drawn)	i	i	i	i	10.9	i	i
SMILES	LEDGF integ inh	MBD2 inh	UHRF1 binding	PLCg1 inh	PLC-beta3 inh	PLCg1 ctr	PLCb3 confirm
Cc1ccc(SCc2cc(=O)[nH]c(Nc3nc(C)c4cccc(C)c4n3)n2)cc1	i	i	i	12.9	i	i	i
O=S(=O)(NCc1ccccn1)c1ccc2ccccc2c1	i	i	i	i	i	nt	nt
O=C(NC(=S)Nc1ccc(Cc2ccncc2)cc1)c1ccccc1F	i	i	i	15.2	i	i	i
CCCCCCC(=O)n1ccc2ccc(-c3ccc4ccn(Cc5ccc(OC)cc5)c4c3)cc21	i	i	i	i	i	nt	nt
COc1ccc(CN2CCOCCOCCOCC2)cc1	i	i	i	i	13	i	i
CCOc1cc(/C=N/NC(=O)c2ccc(-c3csc(Nc4ccc(C)cc4)n3)cc2)ccc1OCC(=O)O	i	i	i	i	i	nt	nt
COc1ccc2c(c1)CN1C(=O)N(Cc3ccc(F)cc3)S(=O)(=O)CC21 (stereo not drawn)	i	i	i	i	i	nt	nt
O=C(CSc1nnc(-c2ccc(Br)cc2)n1C1CCCCC1)N1CCCC1	i	i	i	16	i	i	i
N#Cc1ccccc1OCC(=O)NNC(=O)CCC1CCCC1	i	i	i	12	i	i	i
Cc1c([N+](=O)[O-])cnc(Sc2ccccc2)c1[N+](=O)[O-]	i	i	i	11	i	9.5	i
COc1ccc(C)cc1-n1c(C)cc(C=O)c1C	i	i	i	i	i	nt	nt
COc1ccc(NC(=O)CSc2nc3[nH]ncc3c(=O)n2-c2ccccc2C)cc1OC	i	i	i	i	i	nt	nt
O=C(CSC1CS(=O)(=O)c2cc([N+](=O)[O-])ccc21)NNC(=O)c1ccccc1 (stereo not drawn)	i	i	i	10.0	i	i	i
COc1ccc2sc3cccc(NCCN(C)C)c3c(=O)c2c1	i	i	i	i	i	nt	nt
CCOC(=O)CNC(=O)C1(NC(=O)CNC(=O)OCc2ccccc2)CCCC1	i	i	i	10.2	i	i	i
COc1ccc(-c2cccc(C(=O)Nc3ccccc3C)c2)cc1	i	i	i	i	i	nt	nt
O=C(O)/C=C/c1ccc([N+](=O)[O-])o1	i	i	i	i	i	nt	nt
COc1cc2cc(-c3ccc(O)cc3O)nc(C)c2cc1OC	i	i	i	13	i	i	i
CC(=O)c1ccc(N2CCN(S(=O)(=O)c3cccc4nsnc34)CC2)cc1	i	i	i	10	i	i	i
O=Cc1cc(N=Nc2ccc(S(=O)(=O)O)cc2)ccc1O	i	i	i	13.7	i	16.0	i
C[C@@H]1O[C@@H](n2c3ccc(Cl)cc3c3ccc4c5cc(Cl)ccc5[nH]c4c32)[C@H](O)[C@H](O)[C@H]1O	i	i	i	i	i	nt	nt
COc1ccc(C(=O)OCCN2CCN(C3CN(Cc4cn(Cc5cccc(C)c5)nn4)S(=O)(=O)C3)CC2)cc1OC (stereo not drawn)	i	i	i	i	i	nt	nt
O=C(c1ccccc1)N1CC[C@H]2[C@H](CCCN2Cc2ccccc2)C1	i	i	i	i	i	nt	nt
COc1ccc([N+](=O)[O-])cc1NC(=O)C(C)OC(=O)CSC(C)C(=O)Nc1cc(C)on1 (stereo not drawn)	i	i	i	10.4	i	i	i
COC(=O)c1cc2c(cc1Cl)N1CCCCCC1=NS2(=O)=O	i	i	i	i	i	nt	nt
Cc1cc(C)c(C#N)c(OCC2CCCO2)n1 (stereo not drawn)	i	i	i	i	11	i	i
COC(=O)C(NC(=O)c1ccccc1C)(Nc1ncc(S(=O)(=O)c2ccc([N+](=O)[O-])cc2)s1)C(F)(F)F (stereo not drawn)	i	i	i	12.1	i	i	i
CCCCn1c(-c2csc3c2CCCC3)n[nH]c1=S	i	i	i	15	i	i	i

Screens (PubChem)
